Compound activity deposited in PubChem by National Center for Advancing Translational Sciences (NCATS).
CtBP-E1A blk: blocks the CtBP interaction with E1A; AID 651724; hit rate 0.49% among 340,000; AlphaScreen GST-E1A/His-CtBP binding, 1536-well; hits give low values; activity change, % (test concentration not listed); in the data active = activity change below about -65%; inconclusive = mostly about -30% to -63%
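Protein mix (5X: 125 nM each GST-E1A, His-CtBP) was incubated with pinned compound 2 h at 37 deg C in dark, in 50 mM Tris pH 8.0 buffer with 300 mM NaCl. Glutathione donor and nickel acceptor beads followed; AlphaScreen signal read after 1 h.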
PKM2 act: PKM2 (human) enzyme activation; purified PKM2, Kinase-Glo ATP luminescence, activation; response scale: 0% is enzyme alone, no compound; AID 1631; Potency, µM (top dose mostly 57.5 µM), most hits filed as activators; P14618; hit rate 0.34% among 260,000; note: nearly all actives have a fitted effect of over 55% in size
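hPK-M2, >95% pure; 0.1 mM ADP / 0.5 mM PEP final; imidazole pH7.2 buffer w/ 7 mM MgCl2, 50 mM KCl; 1 h RT; Kinase-Glo lum. Intermediate enzyme activity for dual inhibitor/activator qHTS.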
VP16 counter: counter-screen for ROR gamma inhibitors: Gal4-VP16 reporter. Drosophila S2 Gal4-VP16 UAS-luciferase, luminescence, 20 h. hit rate 3.5% among 310,000. Potency, µM (highest dose often 53.6 µM), most hits filed as inhibitors;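 note: Gal4-VP16 expression switched on by copper sulfate through the metallothionein promoter; nearly all actives have a fitted effect of over 50% in size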
RORgamma inh: inhibitors of mouse ROR gamma transcriptional activity. P51450. Drosophila S2 Gal4-RORgamma UAS-luciferase reporter, 20 h. Potency, µM (doses to about 53.6 µM), actives largely listed as inhibitors. hit rate 5.4% among 310,000. AID 2551; note: nearly all actives have a fitted effect of over 60% in size
Target sequence (P51450 whole entry, looked up, the tested form may be a part): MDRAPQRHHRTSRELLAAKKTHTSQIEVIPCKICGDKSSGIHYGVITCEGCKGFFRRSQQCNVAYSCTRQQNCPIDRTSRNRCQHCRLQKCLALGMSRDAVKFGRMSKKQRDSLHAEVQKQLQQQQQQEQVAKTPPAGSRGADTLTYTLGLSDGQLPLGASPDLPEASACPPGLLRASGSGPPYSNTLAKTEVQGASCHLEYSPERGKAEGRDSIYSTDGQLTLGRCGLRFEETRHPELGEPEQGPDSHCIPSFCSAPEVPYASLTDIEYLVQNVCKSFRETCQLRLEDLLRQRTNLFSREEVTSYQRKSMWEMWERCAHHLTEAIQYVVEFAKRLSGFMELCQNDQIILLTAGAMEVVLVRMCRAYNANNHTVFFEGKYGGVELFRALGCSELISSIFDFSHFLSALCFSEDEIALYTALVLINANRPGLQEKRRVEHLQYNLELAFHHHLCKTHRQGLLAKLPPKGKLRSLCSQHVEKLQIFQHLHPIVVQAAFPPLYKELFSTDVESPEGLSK
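Schneider cells (Drosophila), stable Gal4 DBD–ROR gamma + UAS-luc; 1 hr cmpd preincubation; Cu2+ induction 700 uM final; 20 hr ambient; luminescence.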
Six1-Eya2 blk: Six1/Eya2 interaction inhibition; Q15475+O00167; hit rate 0.56% among 360,000; AlphaScreen GST-Six1/His-Eya2 binding, biochemical; hits give low values; activity change, % (no concentration beside the values); in the data active = activity change below about -65%; inconclusive = mostly about -30% to -63%
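AlphaScreen luminescence read after one hour at 37 °C in darkness. Pin-transferred compounds met GST-Six1 and His-Eya2 protein (5X stock 250 nM/500 nM) plus glutathione donor and Ni-chelate acceptor beads (5X, 50 ug/mL).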
Of the large screens only hits and unclear results are named; the others gave an inactive call; ! = a repeat was not active. Shown are actives, neighbours in structure and some others; about 5.6% of the full set was active somewhere. Unless noted, calls come from the whole dose curve; as a rule, active = well fitted curve in the direction sought with a large enough effect; inconclusive = small, poorly fitted or top-dose-only effect, or another doubt; inactive = no such curve, though single readings can be large; an effect the other way counts as inactive or inconclusive.

[O-]C(=C(C(=S)Nc1cccc2ccccc12)[n+]1ccccc1)c1ccc2c(c1)OCCO2	none (no result: PKM2 act, VP16 counter, RORgamma inh)
Fc1ccc(CNC(=S)NCc2ccc(F)cc2)cc1	VP16 counter inconclusive, RORgamma inh 11µM
Cc1cccc(-n2c(Cc3cc(=O)[nH]c(=O)[nH]3)nnc2SCC(=O)N2CCc3ccccc32)c1	none
Cn1ncc(Cl)c1C(=O)N/N=C/c1cc2c(cc1[N+](=O)[O-])OCO2	none
COCCNC(=S)NN=C1CCC(c2ccccc2)CC1 (stereo not drawn)	none
S=C(NCCc1ccccc1)N/N=C/C1CCCCC1	VP16 counter 5.6µM, RORgamma inh 1.4µM (no result: CtBP-E1A blk, Six1-Eya2 blk)
COc1ccc(-c2nsc3c(N4CCCCC4)ncnc23)cc1	VP16 counter inconclusive, RORgamma inh 1.12µM
Cc1ccc(C(=O)Nc2ccc(S(=O)(=O)NCc3ccco3)cc2)cc1	none
N#Cc1c(Nc2ccccc2C(F)(F)F)s[nH]c1=O	VP16 counter 11µM, RORgamma inh 14µM
O=C(NCc1ccccc1)c1ncn(Cc2ccccc2)c1C(=O)NCc1ccccc1	none (no result: PKM2 act, VP16 counter, RORgamma inh)
CCN(CC)C(=S)NC(=O)c1ccc(F)cc1	VP16 counter 2.8µM, RORgamma inh 0.79µM
O=C(COc1cc(F)ccc1[N+](=O)[O-])Nc1cccc(S(=O)(=O)NC2=NCCC2)c1	none (no result: PKM2 act, VP16 counter, RORgamma inh)
CCOC(=O)COc1ccc(S(=O)(=O)NCc2ccncc2)cc1	VP16 counter 11µM, RORgamma inh inconclusive
Cc1[nH]c(C)c(S(=O)(=O)Nc2cccc(Cl)c2C)c1C(=O)N1CCCCC1	none
CC1(C(=O)NS(=O)(=O)c2ccccc2OC(F)(F)F)CCN1C(=O)c1ccco1 (stereo not drawn)	none (no result: PKM2 act, VP16 counter, RORgamma inh)
CC(Cl)C(=O)NNC(=O)CNS(=O)(=O)c1ccccc1 (stereo not drawn)	none (no result: CtBP-E1A blk)
S=c1[nH]nc(-c2cccc(Cl)c2)n1/N=C/c1ccc(-c2ccccc2Br)o1	RORgamma inh 0.794µM
CC1=NN(C(=S)Nc2ccccc2)C(c2ccccc2)C1 (stereo not drawn)	VP16 counter inconclusive, RORgamma inh 13µM
Cc1ccc(C(=O)Nc2ccc3ccccc3c2)cc1	VP16 counter 11.2µM, RORgamma inh 6.31µM
CC1CCCN(C(=O)c2cccc(S(=O)(=O)N3CCCC3)c2)C1 (stereo not drawn)	none (no result: PKM2 act, VP16 counter, RORgamma inh)
O=C(CCN1CCN(c2ccccc2)CC1)N/N=C/c1ccc([N+](=O)[O-])o1	RORgamma inh 18µM
CCn1c(C)nc2cc(-c3nnc(-c4c(-c5ccccc5)noc4C)o3)ccc21	VP16 counter 5µM, RORgamma inh inconclusive
C=C1C2CC[C@@]3(C)C(c4ccoc4)OC(=O)C[C@@]13OC1CC(OC(C)=O)C(C)(C)C(CC(=O)OC)[C@@]12C (stereo partly drawn)	RORgamma inh 2.8µM (no result: CtBP-E1A blk, PKM2 act, Six1-Eya2 blk)
Cc1ccc(Oc2c(CO)c(-c3ccccc3)nn2C)cc1	none
Cc1ccc(C(=O)Nc2ncc(Cc3ccc(F)cc3)s2)o1	VP16 counter inconclusive, RORgamma inh inconclusive
OC(c1ccc(F)cc1)c1nc(-c2cnc3ccccc3c2)cs1 (stereo not drawn)	none (no result: PKM2 act, VP16 counter, RORgamma inh)
CC1=NN(c2ccccc2)C(=O)C1N=Nc1ccc(N)cc1 (stereo not drawn)	CtBP-E1A blk inconclusive, VP16 counter 8.91µM, Six1-Eya2 blk -70.6
O=C(Nc1nccs1)c1cn(-c2ccccc2)nc1-c1ccccc1	VP16 counter inconclusive, RORgamma inh 7.08µM
O=C(CNc1ccccc1)N/N=C/c1ccc2c(c1)OCO2	none (no result: CtBP-E1A blk)
CCOc1ccc(CC(=O)Nc2c3c(nn2C(C)(C)C)CS(=O)(=O)C3)cc1	none
Cc1cc(C)c2sc(NNC(=O)c3ccc(S(=O)(=O)N4CCc5ccccc5C4)cc3)nc2c1	VP16 counter 5.01µM, RORgamma inh 4.47µM
CN(C)CCCSc1ccccc1NC(=O)/C=C\c1ccccc1	none (no result: CtBP-E1A blk, PKM2 act, Six1-Eya2 blk)
N#Cc1ccc(-c2cccnc2)nc1SCC(=O)Nc1sc2c(c1C#N)CCC2	VP16 counter inconclusive, RORgamma inh 13µM
Oc1ccccc1CNc1cnc2ccccc2c1	VP16 counter inconclusive, RORgamma inh inconclusive
O=C(Cc1ccccc1)N/N=C/c1cc(Br)cs1	none
O=C(CN1C(=O)NC2(CCc3ccccc32)C1=O)Nc1ccc(Cl)cc1F (stereo not drawn)	none (no result: PKM2 act, VP16 counter, RORgamma inh)
COC(=O)c1sccc1N/N=C/c1cccc(OC)c1O	VP16 counter 15.8µM, RORgamma inh inconclusive
Cc1ccc(NC(=S)NCc2ccc(S(N)(=O)=O)cc2)c(C)c1	none
CC1CCN(S(=O)(=O)c2ccc3c(c2)C(=NO)c2cc(S(=O)(=O)N4CCC(C)CC4)ccc2-3)CC1	VP16 counter 0.79µM, RORgamma inh 1.8µM
O=[N+]([O-])c1ccc(N/N=C/c2sc(N3CCOCC3)nc2-c2ccccc2)c(S(=O)(=O)Nc2ccc(Cl)cc2)c1	VP16 counter 3.16µM, RORgamma inh inconclusive
S=c1[nH]nc(-c2ccncc2)n1Cc1ccccc1	RORgamma inh 13µM
O=C(Nc1nnc(C2=COCCO2)o1)c1ccc(S(=O)(=O)N2CCOCC2)cc1	CtBP-E1A blk inconclusive, RORgamma inh 11µM
CCc1nnc(NC(=O)CSc2nnc(C)n2Cc2ccccc2)s1	none
Cc1cc(C(=O)O)ccc1-c1ccc(/C=C2\NC(=O)N(Cc3ccccc3Cl)C2=O)o1	PKM2 act 20µM
CC(C)C[C@H](NC(=O)[C@H](Cc1cnc[nH]1)NC(=O)[C@@H](N)Cc1cnc[nH]1)C(=O)NCC(=O)NCC(=O)N[C@@H](C)C(=O)N[C@@H](CCCCN)C(=O)N[C@@H](CCC(N)=O)C(=O)N[C@@H](C)C(=O)NCC(=O)N[C@@H](CC(=O)O)C(=O)N[C@H](C(=O)O)C(C)C	none (no result: CtBP-E1A blk, PKM2 act, Six1-Eya2 blk)
Cc1ccc(C)c2sc(NC(=O)c3ccc(N4C(=O)CCC4=O)cc3)nc12	RORgamma inh 0.2µM
O=[N+]([O-])c1cc2cccnc2c2ncccc12	Six1-Eya2 blk inconclusive (no result: CtBP-E1A blk)
O=C(NC(=S)N1CCCc2ccccc21)c1ccccc1	none
O=C(NCC(c1ccccc1)N1CCCC1)C1CCN(C(=O)Nc2ccccc2)CC1 (stereo not drawn)	none (no result: PKM2 act, VP16 counter, RORgamma inh)
CCOC(=O)C1=C(C)Nc2nc(=S)[nH]n2C1c1ccc(Cl)cc1 (stereo not drawn)	RORgamma inh 10µM (no result: CtBP-E1A blk)
Cc1c(Cl)cccc1NC(=S)NCCC(c1ccccc1)c1ccccc1	VP16 counter 1.3µM, RORgamma inh 0.63µM
CCN(CC)CCn1c(NC(=O)c2ccc(C)cc2)nc2ccccc21	VP16 counter inconclusive, RORgamma inh inconclusive
CCCn1cc(C(=O)N(C)C2CCCN(Cc3ccccc3F)C2)c(C)n1 (stereo not drawn)	none
COc1ccc(CN=C2NN=C(c3cccc(OC)c3)CS2)cc1	none
CCNC(=S)Nc1ccc(Cl)cc1Cl	RORgamma inh 11.2µM
O=C(CSc1nnc(SCc2ccccc2)s1)N/N=C/c1c[nH]c2ccccc12	PKM2 act inconclusive, VP16 counter inconclusive, RORgamma inh 8.9µM
N#Cc1ccccc1NC(=O)CSc1nnc(-c2ccccc2O)n1-c1ccccc1	VP16 counter inconclusive, RORgamma inh 13µM
